The values that follow come from PubChem BioAssay (EPA / NIEHS).

Inconclusive results are not listed. Activity calls are given as the source filed them. The calls were made as follows, unless noted: active = hit-call score of the fitted dose curve at least 0.9, where 1 is the maximum; inactive = score below 0.9.

A short description of test [1]: CCTE_Mundy_HCI_Cortical_Synap_Neur_Matur_NeuriteSpotCountPerNeuron: CCTE's Synaptogenesis and Neurite Maturation Assay in rat cortical cells for Neurite Spot Count per Neuron Count, Mundy Lab (AID 2284215). The method in brief: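 Rat primary cortical cells received AraC at DIV 5, then chemicals with a media change at DIV 7, and were fixed at DIV 12. Synaptophysin puncta on MAP2-stained neurites per neuron were counted by high-content imaging, fitted relative to DMSO.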

Test [2] is described as follows: TAMU_PeakParms_SingleDonor1434_Chronotropy: Texas A&M University (TAMU) 1.5-hr Human Induced Pluripotent Stem Cell (iPSC)-derived Cardiomyocytes Calcium (Ca+2) Flux Assay for Cardiotoxicity: Chronotropy (changes in peak frequency) (AID 2284217). The note with it: actives raise or lower the signal. The method in brief:
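Beat rate, as mean Ca2+-flux peak frequency, was read from donor 1434 iPSC cardiomyocytes 90 min after exposure to 0.2–100 uM test chemical (0.5% DMSO). Wells that stopped beating were excluded; EC05 from bidirectional DMSO-referenced fitting.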

Test [3] is described as follows: CCTE_Mundy_HCI_hN2_NOG_NeuriteCount: CCTE's Neurite Outgrowth Assay in human hN2 cells for Neurite Count, Mundy Lab (AID 2284219; active = hit-call score of the fitted dose curve at least 0.9, where 1 is the maximum). The method in brief:
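In this morphology assay, hNP1-derived neurons received test chemical 2 h post-plating and were fixed two days later in warm paraformaldehyde/sucrose containing Hoechst 33342. Neurites, labelled by rabbit anti-βIII-tubulin (1:800) and Alexa Fluor-488 (1:500), were counted automatically.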

A short description of test [4]: CCTE_Mundy_HCI_hN2_NOG_NeuriteLength: CCTE's Neurite Outgrowth Assay in human hN2 cells for Neurite Length, Mundy Lab (AID 2284220; active = hit-call score of the fitted dose curve at least 0.9, where 1 is the maximum). The procedure, abridged:
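Plate hNP1-derived neurons, then add chemical 2 h later as a 1/10 dilution. Stain with anti-βIII-tubulin then Alexa Fluor-488 secondary, and image automatically to measure neurite length.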

Test [5] is described as follows: CCTE_Mundy_HCI_hN2_NOG_NeuronCount: CCTE's Neurite Outgrowth Assay in human hN2 cells for Neuron Count, Mundy Lab (AID 2284221; active = hit-call score of the fitted dose curve at least 0.9, where 1 is the maximum). The procedure, abridged: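 Read-out is the number of betaIII-tubulin-positive neurons imaged by automated high-content analysis, with DMSO as negative control.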
The nature of test [6]: CCTE_Mundy_HCI_Cortical_Synap_Neur_Matur_CellBodySpotCount: CCTE's Synaptogenesis and Neurite Maturation Assay in rat cortical cells for Cell Body Spot Count, Mundy Lab (AID 2284223). The procedure, abridged:
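Rat primary cortical cultures received AraC at DIV 5 to arrest glia, were dosed with chemical at DIV 7 with media change, and were fixed at DIV 12 (288.33 h). Synaptophysin puncta on MAP2-positive cell bodies per neuron were counted by high-content imaging versus DMSO.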

The nature of test [7]: CCTE_Mundy_HCI_hNP1_Pro_ResponderAvgInten: CCTE's Proliferation Assay in human neuroprogenitor cells, Mundy Lab (AID 2284224; active = hit-call score of the fitted dose curve at least 0.9, where 1 is the maximum). The procedure, abridged: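 Proliferation was scored as BrdU labelling intensity in human neural progenitors derived from WA09 embryonic cells, measured 26.25 hours after chemical dosing. Activity was fitted relative to DMSO.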
Test [8] can be described thus: TAMU_HCS_1.5hr_SingleDonor1434_Cytotoxicity: Cytotoxicity Assessment using High-content Screening (HCS) Fluorescent Imaging for the Texas A&M University (TAMU) 1.5-hr Human Induced Pluripotent Stem Cell (iPSC)-derived Cardiotoxicity Assay (AID 2284234; active = hit-call score of the fitted dose curve at least 0.9, where 1 is the maximum). The procedure, abridged: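 Nuclear counts from Hoechst 33342 imaging define cytotoxicity here, with EC10 (10% cell-count loss relative to DMSO) as point of departure. iPSC cardiomyocytes received 0.2-100 uM test chemical in 0.5% DMSO for 1.5 h at 37 C.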

Test [9] in a line: TAMU_PeakParms_SingleDonor1434_QT: Texas A&M University (TAMU) 1.5-hr Human Induced Pluripotent Stem Cell (iPSC)-derived Cardiomyocytes Calcium (Ca+2) Flux Assay for Cardiotoxicity: QT (decay-rise ratio) (AID 2284235; active = hit-call score of the fitted dose curve at least 0.9, where 1 is the maximum). The procedure, abridged:
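Decay/rise ratio of calcium-flux fluorescence scored after 90 min exposure (37C) of donor 1434 iPSC cardiomyocytes to 0.2–100 uM (0.5% DMSO). Beat-cessation and severe-notch points removed; POD is EC05, a 5% rise over DMSO.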

Test [10] can be described thus: CCTE_Mundy_HCI_Cortical_NOG_NeuronCount: CCTE's Neurite Outgrowth Assay in rat cortical cells for Neuron Count, Mundy Lab (AID 2284236; active = hit-call score of the fitted dose curve at least 0.9, where 1 is the maximum;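 also: neurons counted by imaging betaIII-tubulin and Hoechst stained cortical cells; cells exposed to compound for about 48 hours before fixation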). The procedure, abridged: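 Read-out: neuron number by high-content imaging of betaIII-tubulin (Alexa Fluor-488) and Hoechst-labelled rat primary cortical cells.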
Test [11] in a line: BSK_BT_PBMCCytotoxicity: PBMC Cytotoxicity Assessment in the BioMAP Diversity Plus: BT Assay (AID 2284225).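 Also: PBMC viability measured by Alamar Blue dye reduction fluorescence.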 Conditions: primary human B cells with PBMC. The procedure, abridged: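 Viability by Alamar Blue reduction (6 h, ex/em 546/580 nm) after 90 h culture of SEB/TSST-1-activated PBMC (20 ng/mL each) given compound 1 h before activation. DMSO served as baseline for curve fitting.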

Read-out in test [12]: Secreted IgG (sIgG), gene 3500
Put plainly: BSK_BT_sIgG: BioMAP Diversity Plus: BT Assay for Secreted IgG (sIgG) Biomarker Activity (AID 2284226). Conditions: primary human B cells with PBMC. The method in brief:
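Cells (B cells with peripheral blood mononuclear cells) are dosed, cultured 24 h, then supernatant IgG is measured by ELISA. DMSO serves as negative control; curves are fitted for signal increase.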

A short description of test [13]: BSK_BT_Bcell_Proliferation: Viability Assessment in the BioMAP Diversity Plus: BT Assay for B cell Proliferation (AID 2284227). Conditions: primary human B cells with PBMC. The procedure, abridged:
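Human B cell/PBMC co-culture; test chemical added; 72 h; TCA fix (10%), 0.1% SRB stain, A560 for total protein as a proliferation read-out; positive-direction fit vs DMSO baseline.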

Read-out in test [14]: Interleukin 6 (IL6), IL6 (gene 3569)
The test is described as follows: BSK_BT_xIL6: BioMAP Diversity Plus: BT Assay for Interleukin 6 (IL6) Biomarker Activity (AID 2284228). The note with it: primary human B cells with PBMC. The method in brief:
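Human B cell plus PBMC co-culture exposed to test chemical for 24 h; secreted IL-6 quantified by Luminex xMAP bead assay. Activity fitted in the positive direction against DMSO as negative control and baseline.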

Read-out in test [15]: Interleukin 17A (IL17A), IL17A (gene 3605)
Put plainly: BSK_BT_xIL17A: BioMAP Diversity Plus: BT Assay for Interleukin 17A (IL17A) Biomarker Activity (AID 2284229). The note with it: primary human B cells with PBMC. The method in brief: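 B cells co-cultured with PBMC were exposed to test chemicals, and secreted IL-17A was quantified 24 h after dosing by Luminex xMAP bead immunoassay. Activity was fitted in the gain direction against DMSO as baseline.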

Read-out in test [16]: Tumor necrosis factor (Homo sapiens) (UniProt P01375)
The test is described as follows: BSK_BT_xTNFa: BioMAP Diversity Plus: BT Assay for Tumor necrosis factor alpha (TNF-alpha) Biomarker Activity (AID 2284230). The note with it: primary human B cells with PBMC. The procedure, abridged: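 Read-out: Luminex xMAP quantitation of secreted TNF-alpha from a B cell/PBMC co-culture 24 h after compound addition. Signal analysed relative to DMSO vehicle, positive fitting direction.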

Read-out in test [17]: Vascular cell adhesion molecule 1 (VCAM1), VCAM1 (gene 7412)
The test is described as follows: BSK_MyoF_VCAM1: BioMAP Diversity Plus: MyoF Assay for Vascular cell adhesion molecule 1 (VCAM1) Biomarker Activity (AID 2284231). Conditions: primary human lung fibroblasts. The method in brief: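 Primary human lung fibroblasts were dosed with test chemical for 24 h, then cell-surface VCAM-1 was measured by ELISA. Activity was fitted in the positive direction against DMSO as negative control and baseline.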

Test [18] is described as follows: CCTE_Mundy_HCI_Cortical_Synap_Neur_Matur_NeuriteCount: CCTE's Synaptogenesis and Neurite Maturation Assay in rat cortical cells for Neurite Count, Mundy Lab (AID 2284222).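 As to outcome: exposure from day 7 to day 12 in vitro with readout at day 12.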 The procedure, abridged: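 Rat cortical neurons, 96-well; AraC DIV 5; chemical + media change DIV 7; end DIV 12. Fix PFA/Hoechst, anti-MAP2 + anti-synaptophysin IF. HCI neurite count vs DMSO baseline.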

Test [19] can be described thus: UKN2_HCS_IMR90_cell_viability: Viability Assessment in the University of Konstanz (UKN) Leist Lab Neural Crest Cell Migration Assay in human induced IMR90 Pluripotent Stem Cells (UKN2) (AID 2284233).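 Also: cells exposed to compound for 24 h after a 24 h migration phase.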 The procedure, abridged:
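After calcein-AM/Hoechst staining, viability is quantified by high-content fluorescence imaging, relative to DMSO, in iPSC (IMR90)-derived neural crest cells. Exposure lasts 24 h, starting after a 24 h migration period on PLO/laminin/fibronectin coating.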

The nature of test [20]: UKN4_HCS_LUHMES_cell_viability: Viability Assessment in the University of Konstanz (UKN) Leist Lab Neurite Outgrowth Assay in human LUHMES cells (UKN4) (AID 2284232). The method in brief:
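Cells switched to differentiation medium at day 0, replated on day 2 in medium lacking cAMP and GDNF, and compound-treated once attached. Live staining began 23.5 h later, imaging followed at 24 h.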

Tumor necrosis factor (Homo sapiens), sequence (P01375 whole entry, looked up): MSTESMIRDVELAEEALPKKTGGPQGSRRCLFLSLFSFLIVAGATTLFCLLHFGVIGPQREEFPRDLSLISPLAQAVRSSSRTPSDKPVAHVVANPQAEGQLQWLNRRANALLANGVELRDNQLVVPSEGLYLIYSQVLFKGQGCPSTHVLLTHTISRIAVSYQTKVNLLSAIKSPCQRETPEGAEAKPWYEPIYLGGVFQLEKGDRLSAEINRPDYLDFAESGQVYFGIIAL

Turning to `CC(C)(c1ccc(O)cc1)c1ccc(O)cc1`, the AC50 is 50 µM (active) in test [1]; 50 µM (active) in [2]; 77.3 µM (active) in [3]; 78.8 µM (active) in test [4]; 50 µM (active) in test [5]. Further, the compound was called inactive in test [6], in [7], in test [8], in test [9] and in [10].
As for `CCC(C)OC(=O)N1CCCCC1CCO` (centres undefined), the outcome in test [11], in test [12], in test [13], in test [14], in test [15] and in [16] was inactive. Besides, the result in [17] was inactive.
Regarding `Cc1nn(C)c(Oc2ccccc2)c1C=NOCc1ccc(C(=O)OC(C)(C)C)cc1`, the AC50 in test [1] is 0.00181 µM (active); in [18] it was 0.00454 µM (active); in test [6], 0.00403 µM (active); in test [7], 7.65 µM (active); in test [19], 14 µM (active); in [10] it was 0.327 µM (active).
`S=C(S)NCCNC(=S)S.[Mn+2].[S-]C([S-])=NCCN=C([S-])[S-].[Zn+2]`: the compound was called inactive in test [1], in test [18] and in test [6].
As to `CC(=O)[C@H]1CC[C@H]2[C@@H]3CCC4=CC(=O)CC[C@]4(C)[C@H]3CC[C@]12C`, the outcome in test [2], in test [8] and in test [9] was inactive.
As to `S=C([S-])NCCNC(=S)[S-].[Mn+2]`, the compound was called inactive in test [1], in [3], in [4], in test [5] and in test [6]. In addition, the AC50 in test [20] was 3.31 µM (active); in [19], 16.1 µM (active).
Turning to `C#CCOC(=O)[C@@H](C)Oc1ccc(Oc2ncc(Cl)cc2F)cc1`, the compound was classed as inactive in test [1], in test [18], in test [6], in [19] and in test [10]. For the same compound, the AC50 in test [7] was 50 µM (active).
Regarding `COCCO`, the result in test [2], in test [11], in [12], in [13], in test [14] and in test [15] was inactive. Moreover, the result in test [16], in test [17] and in [8] was inactive.
In the case of `N#CSCSc1nc2ccccc2s1`, the AC50 was 3.65 µM (active) in test [11]; 3.18 µM (active) in test [12]; 5.47 µM (active) in test [13]; 4.1 µM (active) in test [14]; 4.06 µM (active) in test [15]; 7.28 µM (active) in test [16]. Moreover, the AC50 in [17] is 4.37 µM (active).
Consider `CSC(=O)c1cccc2nnsc12`, for which the compound was called inactive in test [1], in [18] and in test [6].
For the compound `O=C(O)c1ccccc1`, the result in [1], in test [2], in test [3], in [4], in test [5] and in test [18] was inactive. Also, the result in [6], in test [9] and in test [10] was inactive.
On to `CC1(C)C(C=C(Cl)Cl)C1C(=O)OCc1cccc(Oc2ccccc2)c1` (centres undefined), for which the AC50 in test [1] is 8.69 µM (active); in test [5], 20.2 µM (active); in [10], 78.4 µM (active). The outcome in [2], in [3], in [4], in [18], in test [6] and in test [7] was inactive. The result in test [9] was inactive.
On to `c1ccc2[nH]c(-c3cscn3)nc2c1`, for which the AC50 in [2] is 9.92 µM (active). The compound was called inactive in test [8] and in test [9].
`CCN(CC)C(=O)c1cccc(C)c1`: the compound was called inactive in test [1], in [18], in test [6], in test [7], in test [19] and in [10].
Turning to `CCCN(CCC)C(=O)SCC`, the call in test [1], in [18], in test [6], in [7] and in test [19] was inactive.
